These results are taken from PubChem BioAssay (NCI).

Compounds without any hit were thinned out: in the full panel of roughly 83,000, 20% have a hit.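 Single-dose data. Exposure time 48 hours. Values below 10 considered active.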 A number with no mark means an inactive call. Calls of active or inactive are those of the source.

Some test systems named below: SK-MEL-2 melanoma; EKVX NSCLC; SN12C renal; UO-31 renal; TK-10 renal; ACHN renal; CAKI-1 renal; A498 renal; CCRF-CEM leukemia; MOLT-4 leukemia.
Common to all, as to experiment: NCI-60 one-dose screen, 48 h (100 = growth as untreated, 0 = no growth, -100 = all killed)
Holding throughout (conditions): 10 µM unless noted

Consider `CC(=O)C1=C(O)C=C2Oc3c(C(=O)/C=C/c4c(Cl)cccc4Cl)c(O)c(C)c(O)c3[C@]2(C)C1=O`, for which the growth was -49.1% (active) with SK-MEL-2 melanoma; -0.577% (active) in the assay with EKVX NSCLC; -30.9% (active) in the assay with SN12C renal; -28.6% (active) in the assay with UO-31 renal; -30.8% (active) in the assay with TK-10 renal; -15.3% (active) with ACHN renal. For the same molecule, the growth in the assay with CAKI-1 renal was 6.78% (active); in the assay with A498 renal it was -72.4% (active); in the assay on CCRF-CEM leukemia it was -25.3% (active); in the assay on MOLT-4 leukemia it was -33% (active).

Consider `CCCCCCCCCCCCCCCCCCNC(=O)[C@H]1CSC(c2ccc(F)c(OC)c2)N1` (stereo not given in full), for which the growth in the assay with SK-MEL-2 melanoma is -94.1% (active); in the assay on EKVX NSCLC it was -57.5% (active); in the assay with SN12C renal, -79.2% (active); with UO-31 renal, 45.5%; with TK-10 renal it was 6.86% (active); in the assay on ACHN renal, 30.3%. The growth in the assay with CAKI-1 renal was -76.8% (active); in the assay on A498 renal it was 6.25% (active); in the assay on CCRF-CEM leukemia, -36.8% (active); in the assay on MOLT-4 leukemia it was -14.9% (active).

On to `c1ccc2sc(SCCCn3ccnc3)nc2c1`, for which the growth in the assay with SK-MEL-2 melanoma was 68.7%; in the assay on EKVX NSCLC, 90.5%; in the assay with SN12C renal, 84.2%; in the assay with UO-31 renal, 84.9%; in the assay with TK-10 renal, 84.2%; in the assay with ACHN renal, 100%. The growth was 98% in the assay with CAKI-1 renal, 80.6% in the assay with A498 renal, 81.6% in the assay with CCRF-CEM leukemia and 95.6% in the assay on MOLT-4 leukemia.

In the case of `O=C(CN1CCN(c2cc3c(cc2F)c(=O)c(C(=O)N/N=C/c2ccccc2)cn3C2CC2)CC1)N/N=C\c1ccccc1`, the growth in the assay with SK-MEL-2 melanoma is 86.1%; in the assay with EKVX NSCLC, 66.6%; in the assay on SN12C renal it was 65.7%; in the assay with UO-31 renal, 53.3%; in the assay with TK-10 renal, 89.1%; with ACHN renal it was 72%. For the same molecule, the growth is 78.1% with CAKI-1 renal, 78.7% in the assay on A498 renal, 60.9% with CCRF-CEM leukemia and 42.7% with MOLT-4 leukemia.

Regarding `C[C@H](CCC(=O)O)[C@H]1CC[C@H]2[C@@H]3CC[C@@H]4/C(=C\c5ccco5)C(=O)/C(=C\c5ccco5)C[C@]4(C)[C@H]3CC[C@]12C`, the growth was 73.2% with SK-MEL-2 melanoma; 79.1% in the assay on EKVX NSCLC; 56.3% in the assay on SN12C renal; 49.6% in the assay on UO-31 renal; 109% in the assay with TK-10 renal; 46.6% in the assay with ACHN renal. Also, the growth in the assay on CAKI-1 renal is 55.6%; with A498 renal it was 115%; in the assay on CCRF-CEM leukemia, 0.613% (active); in the assay with MOLT-4 leukemia, 0.809% (active).

For the molecule `CC(C)C1=C[C@@]23CC[C@@H]4[C@](C)(CCC[C@@]4(C)C(=O)OCC#CCN4CCCC4)[C@H]2C[C@@H]1[C@H]1C(=O)OC(=O)[C@H]13`, the growth was 97.1% with SK-MEL-2 melanoma; 86.4% in the assay on EKVX NSCLC; 93.2% in the assay on SN12C renal; 78.3% in the assay with UO-31 renal; 101% in the assay with TK-10 renal; 95.9% in the assay on ACHN renal. For the same molecule, the growth is 83.6% with CAKI-1 renal, 78.5% with A498 renal, 85.7% in the assay on CCRF-CEM leukemia and 93.9% with MOLT-4 leukemia.

Take `O=C(CO[N+](=O)[O-])Nc1ccc(C(=O)/C=C/c2ccc3c(c2)OCO3)cc1`: the growth in the assay on SK-MEL-2 melanoma is 119%; in the assay with EKVX NSCLC it was 99.7%; in the assay on SN12C renal it was 95.4%; in the assay with UO-31 renal it was 77.1%; in the assay with TK-10 renal, 111%; in the assay on ACHN renal, 99.2%. Moreover, the growth was 93% with CAKI-1 renal, 107% in the assay with A498 renal, 70% in the assay with CCRF-CEM leukemia and 99.7% in the assay with MOLT-4 leukemia.

For the molecule `CN(C)C(=O)c1cc2cnc(Nc3ccc(-c4csc5c(=O)cc(N6CCNCC6)oc45)cc3)nc2n1C1CCCC1`, the growth in the assay with SK-MEL-2 melanoma is 33.6%; in the assay with EKVX NSCLC, 40.2%; with SN12C renal it was 24.2%; in the assay on UO-31 renal, -10% (active); with TK-10 renal, 26.6%; with ACHN renal, 16%. The growth was 43.2% in the assay on CAKI-1 renal, -7.2% (active) in the assay with A498 renal, 1.39% (active) in the assay on CCRF-CEM leukemia and 4.52% (active) with MOLT-4 leukemia.

Regarding `CCOC(=O)Cc1cnn(C)c1NC(=O)c1ccc(Cl)cc1NC(C)=O`, the growth in the assay with SK-MEL-2 melanoma was 84.6%; in the assay on EKVX NSCLC, 76.3%; with SN12C renal it was 94.8%; with UO-31 renal, 91.6%; in the assay on TK-10 renal, 78.8%; with ACHN renal it was 111%. The growth is 64.8% in the assay with CAKI-1 renal, 105% with A498 renal, 97.8% in the assay with CCRF-CEM leukemia and 102% in the assay on MOLT-4 leukemia.

As for `CC[C@H](Nc1nc(N)nc(C)c1C#N)c1nc2cccc(NCc3ccc(C(=O)NO)cc3)c2c(=O)n1-c1ccccc1`, the growth in the assay with SK-MEL-2 melanoma was 27.8%; in the assay on EKVX NSCLC it was 35.6%; in the assay with SN12C renal it was 11.4%; in the assay with UO-31 renal, 4.77% (active); with TK-10 renal, 1.89% (active); with ACHN renal it was 4.61% (active). Also, the growth is 13.2% with CAKI-1 renal, -38.6% (active) with A498 renal, 0.318% (active) with CCRF-CEM leukemia and 0.225% (active) in the assay on MOLT-4 leukemia.

With `COc1ccc(-c2nn(-c3ccccc3)cc2/C=C2\SC(=O)NC2=O)cc1`, the growth with SK-MEL-2 melanoma is 100%; with EKVX NSCLC, 85.2%; in the assay on SN12C renal, 90.8%; in the assay with UO-31 renal it was 80%; with TK-10 renal, 99.7%; in the assay with ACHN renal, 96%. Further, the growth with CAKI-1 renal was 83.2%; in the assay on A498 renal, 72%; in the assay on CCRF-CEM leukemia, 91.9%; in the assay on MOLT-4 leukemia, 96.4%.

With `Nc1nc2c(c3ncccc13)C(c1ccc(Cl)c(Cl)c1)Cc1ncccc1-2` (stereo not given), the growth is 18.4% in the assay with SK-MEL-2 melanoma; 44.5% in the assay with EKVX NSCLC; 34.1% in the assay on SN12C renal; 36.9% with UO-31 renal; 29.5% in the assay on TK-10 renal; 30.2% with ACHN renal. Further, the growth was 30.9% in the assay on CAKI-1 renal, -13.5% (active) with A498 renal, 2.45% (active) in the assay with CCRF-CEM leukemia and 5.36% (active) with MOLT-4 leukemia.
